Structures are written as SMILES. Values without a mark were called inactive. No rule for the calls is given here.

The nature of the first assay: blockers of DNA damage checkpoint Chk1 activation – imaging, HeLa, hydroxyurea, phospho-Chk1 antibody, percent positive cells, primary screen (AID 1186). The following applies: hydroxyurea-induced phospho-Chk1 immunofluorescence imaging, higher = more signal.
In the case of `CN1C(=O)C2C=CC(C(O)c3ccc(Br)cc3)N(N(c3ccccc3)c3ccccc3)C2C1=O` (centres undefined), the z-score is 0.63.

For `COc1ccc(CCNC(=O)[C@@H]2c3ccccc3C(=O)N(c3ccc(C)cn3)[C@H]2c2ccc(CO)cc2)cc1`, the z-score is 0.274.

For `CCOC(=O)C1=CCC(c2cc3ccccc3[nH]2)NC1` (centres undefined), the z-score was 0.437.

For `CC(C)N1CC=CC23O[C@@H]4C=CCCOC(=O)C4[C@H]2C(=O)N(CCCCCCO)[C@@H]3C1=O` (some centres undefined), the z-score is -0.478.

As to `[N-]=[N+]=NCc1ccccc1[C@@H]1OC(c2ccc(OCCCO)cc2)=N[C@]1(Cc1ccccc1)C(=O)N1CCOCC1`, the z-score was -0.449.

As for `COCCOC(=O)N1C(=O)[C@@]2(c3cc(C#CC4(O)CCCCCC4)ccc31)[C@H](c1ccc(OCCO)cc1)N1[C@H](c3ccccc3)[C@H](c3ccccc3)OC(=O)[C@H]1[C@@H]2C(=O)NC[C@H](O)c1ccccc1`, the z-score is 0.0412.

As for `CCCNC(=O)[C@@H]1c2ccccc2C(=O)N(c2ccc(C)cn2)[C@H]1c1ccc(CO)cc1`, the z-score was 0.929.

As to `COC(=O)c1c(CC[C@@H](CO)NC(=O)N[C@H](Cc2ccccc2)Cn2cc(-c3ccccc3N)nn2)oc(C(C)=O)c1C(=O)OC`, the z-score is -0.125.

A short description of another assay: blockers of DNA damage checkpoint Chk1 activation – imaging, HeLa, hydroxyurea, phospho-Chk1 nuclear intensity, primary screen (AID 1187). Also: test concentration not given here. The following applies: hydroxyurea-induced phospho-Chk1 immunofluorescence imaging, higher = more signal.
For the compound `Cc1ccc(S[C@]2(C(=O)NCC(F)(F)F)CC(=O)N(Cc3ccccc3Cl)[C@@H]2c2ccc(CO)cc2I)cc1`, the z-score was 0.92.

Consider `Cc1ccc(S[C@]2(C(=O)O)CC(=O)N(Cc3ccccc3)[C@@H]2c2ccc(CO)cc2I)cc1`, for which the z-score was -0.134.

Take `COC(=O)C1(C)C=C2C(=C(c3ccccc3)C(=O)C2C)CN1` (centres undefined): the z-score is 0.84.

On to `CC(C)[Si]1(C(C)C)O[C@@H](c2ccccc2)c2cc(C3CC3)nc(-c3ccccc3)c21`, for which the z-score is -0.694.

With `CN1C(=O)C2C=CC(C(O)C(c3ccccc3)c3ccccc3)N(NC(=O)OC(C)(C)C)C2C1=O` (centres undefined), the z-score is -0.158.

For `COC(=O)[C@@H]1N=C(c2ccc(OCCCO)cc2)O[C@@H]1c1ccccc1N=[N+]=[N-]`, the z-score is -0.269.

For `C=C(/C(=C/C[C@H](OC(C)=O)c1ccc(OCCO)cc1)c1cnc2ccccc2c1)C(C)C`, the z-score was -0.38.

In the case of `COCCCNC(=O)[C@@]1(CCS(=O)(=O)c2ccccc2)N=C(c2ccc(OCCCO)cc2)O[C@H]1c1ccccc1`, the z-score is -0.2.

Regarding `CC(C)NC(=O)[C@@]1(c2ccc([N+](=O)[O-])cc2)CC(=O)N(CC23CC4CC(CC(C4)C2)C3)[C@@H]1c1ccc(CO)cc1I`, the z-score is 1.16.

For `CCCCCN1CC=CC23O[C@@H]4C=CCOC(=O)[C@@H]4[C@H]2C(=O)N(C(CO)C(C)C)[C@@H]3C1=O` (some centres undefined), the z-score was 0.0917.

Take `COc1ccc([Si](C)(C)[C@@H]2[C@@H](CCO)O[C@]3(C(=O)N(Cc4ccc(NC(C)=O)cc4)c4ccccc43)[C@H]2C)cc1`: the z-score was -0.16.

As to `O[C@@H](Cc1ccccc1)[C@H]1C2C=CCCC(c3ccccc3)=C2CN1Cc1cccc(Cl)c1` (some centres undefined), the z-score is 0.0934.

Regarding `CN1C(=O)[C@@]2(CCC(=O)OC(C)(C)C)N=C(c3ccc(OCCCO)cc3)O[C@H]2c2ccccc21`, the z-score was -0.261.

With `O=C1NC(=O)C2C1C=CC(C(O)Cc1ccccc1)N2Nc1ccccn1` (centres undefined), the z-score was -0.306.

Regarding `CO[C@H]1O[C@H](CO)[C@@H](OC(=O)Nc2ccc3c(c2)OCO3)[C@H](OC(=O)Nc2ccccc2-c2ccccc2)[C@@H]1OC(=O)Nc1ccccc1-c1ccccc1`, the z-score was -0.199.

Turning to `CC(C)c1ccc(NN2C(C(O)c3ccc4c(c3)OCO4)C=CC3C(=O)N(c4ccccc4)C(=O)C32)cc1` (centres undefined), the z-score is -0.575.

Regarding `COC(=O)[C@H]1COC(c2ccc(OCCCO)cc2)=N1`, the z-score is -0.388.

On to `C[N+](C)(C)CCCCCCNC(=O)[C@@H]1C[C@@H]2C(=O)N3CCC[C@H]3C(=O)N2[C@@H]1c1cccc(OCCO)c1`, for which the z-score is -0.0252.

On to `CS(=O)(=O)CCOC(=O)C1=CC(CCCO)=CC(c2cccs2)N(Cc2cccc(OC(F)(F)F)c2)C=C1C(=O)OCCS(C)(=O)=O` (centres undefined), for which the z-score is 0.918.

For the compound `C=CCN1C(=O)[C@]2(O[C@H](CCn3cc(CCO)nn3)[C@@H]([Si](C)(C)c3ccc(OC)cc3)[C@@H]2C)c2cc(N3CCOC3=O)ccc21`, the z-score is -0.5.

With `CC(C)NC(=O)[C@@]1(C)c2ccccc2C(=O)N(Cc2cc(F)cc(C(F)(F)F)c2)[C@H]1c1ccc(CO)cc1`, the z-score was -0.37.

As to `CO[C@H]1O[C@H](CO)[C@@H](OC(=O)Nc2ccc(C#N)cc2)[C@H](OC(=O)c2cc3ccccc3[nH]2)[C@H]1OC(=O)c1cc2ccccc2[nH]1`, the z-score is -0.52.

`COc1ccc([Si](C)(C)[C@@H]2[C@@H](CC(=O)N3CCC[C@H]3CO)O[C@]3(C(=O)N(Cc4cccc(N5CCC5=O)c4)c4ccccc43)[C@H]2C)cc1`: the z-score is 0.535.

As for `CCCNC(=O)[C@@H]1c2ccccc2C(=O)N(Cc2ccccc2Cl)[C@H]1c1ccc(CO)cc1`, the z-score was -0.142.

As to `C=C(/C(=C/C[C@@H](OC(=O)c1ccncc1)c1ccc(OCCO)cc1)c1cnc2ccccc2c1)C(C)C`, the z-score was -0.051.

In the case of `O=C1C[C@]2(c3ccc([N+](=O)[O-])cc3)C(=O)N(CCN3CCOCC3)c3cc(CO)ccc3[C@H]2N1CC12CC3CC(CC(C3)C1)C2`, the z-score was 0.394.

Consider `CN(C)CCCNC(=O)[C@@H]1c2ccccc2C(=O)N(Cc2cc(F)cc(C(F)(F)F)c2)[C@H]1c1ccc(CO)cc1`, for which the z-score was -0.0884.

For `CN(C)CCCNC(=O)[C@@H]1c2ccccc2C(=O)N(Cc2ccccc2)[C@H]1c1ccc(CO)cc1`, the z-score was 0.372.

With `CN1C(=O)C2C=CC(C(O)c3ccc(Br)cc3)N(N(c3ccccc3)c3ccccc3)C2C1=O` (centres undefined), the z-score was 0.0215.

`COc1ccc(CCNC(=O)[C@@H]2c3ccccc3C(=O)N(c3ccc(C)cn3)[C@H]2c2ccc(CO)cc2)cc1`: the z-score is 0.259.

Regarding `CCOC(=O)C1=CCC(c2cc3ccccc3[nH]2)NC1` (centres undefined), the z-score is -0.151.

As for `CC(C)N1CC=CC23O[C@@H]4C=CCCOC(=O)C4[C@H]2C(=O)N(CCCCCCO)[C@@H]3C1=O` (some centres undefined), the z-score is -0.286.

In the case of `[N-]=[N+]=NCc1ccccc1[C@@H]1OC(c2ccc(OCCCO)cc2)=N[C@]1(Cc1ccccc1)C(=O)N1CCOCC1`, the z-score is -1.03.

Regarding `COCCOC(=O)N1C(=O)[C@@]2(c3cc(C#CC4(O)CCCCCC4)ccc31)[C@H](c1ccc(OCCO)cc1)N1[C@H](c3ccccc3)[C@H](c3ccccc3)OC(=O)[C@H]1[C@@H]2C(=O)NC[C@H](O)c1ccccc1`, the z-score was 0.0764.

In the case of `CCCNC(=O)[C@@H]1c2ccccc2C(=O)N(c2ccc(C)cn2)[C@H]1c1ccc(CO)cc1`, the z-score was 0.52.

In the case of `COC(=O)c1c(CC[C@@H](CO)NC(=O)N[C@H](Cc2ccccc2)Cn2cc(-c3ccccc3N)nn2)oc(C(C)=O)c1C(=O)OC`, the z-score is 0.189.
